Data published in PubChem BioAssay (NCATS).
Records with an inconclusive call do not appear. Activity calls are given as the source filed them. The call rests on the fitted dose curve; in most records, active means well fitted curve in the direction sought with a large enough effect; inconclusive means small, poorly fitted or top-dose-only effect, or another doubt; inactive means no such curve, though single readings can be large; an effect the other way counts as inactive or inconclusive.

Tests used:
HACAT = test: qHTS assay to identify novel small-molecules to repurpose for Merkel cell carcinoma treatment (AID 1296009); conditions: MCC and control cell lines, CellTiter-Glo viability, 72 h; at 44.8 µM (top of the series) unless noted; further: nearly all actives have a fitted effect of over 60% in size
Summary of the method: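 qHTS format: cells treated with library compounds in DMSO across 8 (NPC) or 11 (MIPE) concentrations. Readout after 72 hr at 37 degree celsius was CellTiter-Glo luminescence.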

C33A = test: Primary qHTS to identify gynecologic anti-cancer compounds using libraries of approved drugs and bioactive compounds (AID 1345084); conditions: Gynecologic cancer cell panel viability, ATPlite luminescence, 48 h; series mostly up to 57.5 µM; further: on the % scale 0 is the no-effect control and ±100 the full control effect; nearly all actives have a fitted effect of over 55% in size
Summary of the method: (§1)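 Cells, 1,000 per well, plated 16 h, then exposed 48 h at 37 C to compounds. Viability by ATPlite luminescence after 15 min at room temperature.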

CAOV3 = test: as above; conditions: Gynecologic cancer cell panel viability, ATPlite luminescence, 48 h; series mostly up to 57.5 µM
Summary of the method: as §1

CASKI = test: as above; conditions: Gynecologic cancer cell panel viability, ATPlite luminescence, 48 h; series mostly up to 57.5 µM
Summary of the method: as §1

Es-2 = test: as above; conditions: Gynecologic cancer cell panel viability, ATPlite luminescence, 48 h; series mostly up to 57.5 µM
Summary of the method: as §1

HeLa = test: as above; conditions: Gynecologic cancer cell panel viability, ATPlite luminescence, 48 h; series mostly up to 57.5 µM
Summary of the method: as §1

Hek293T = test: as above; conditions: Gynecologic cancer cell panel viability, ATPlite luminescence, 48 h, control line for the selectivity index; series mostly up to 57.5 µM
Summary of the method: as §1

JEG-3 = test: as above; conditions: Gynecologic cancer cell panel viability, ATPlite luminescence, 48 h; series mostly up to 57.5 µM
Summary of the method: as §1

CC1C2=CC(=O)OC2(O)CC2C1C(OC(=O)c1ccccc1)C(OC(=O)c1ccccc1)C1(O)C2(C)CCC(O)C1(C)C(=O)O (stereo not drawn)
inactive: outcome (HACAT) inactive [at 17.4 µM] | Potency (C33A) | Potency (CAOV3) | outcome (CASKI) | Potency (Es-2) | Potency (HeLa) | Potency (Hek293T) | Potency (JEG-3)

CC(=O)OC1C(CO)OC(O[C@H]2[C@H](OC(=O)[C@]34CCC(C)(C)C[C@H]3C3=CCC5[C@@]6(C)CC[C@H](O[C@@H]7O[C@H](C(=O)O)[C@@H](O)[C@H](O[C@@H]8OC[C@@H](O)[C@H](O)[C@H]8O)[C@H]7O[C@@H]7O[C@H](CO)[C@H](O)[C@H](O)[C@H]7O)[C@@](C)(C=O)C6CC[C@@]5(C)[C@]3(C)C[C@H]4O)O[C@H](C)[C@H](OC3OC(C)C(OC4OCC(O)C(O)C4O)C(O)C3O)[C@@H]2O)C(O)C1O (stereo partly drawn)
inactive: outcome (HACAT) inactive [at 9.27 µM] | activity change, negative = cytotoxicity (C33A) 12.2% [at 6.55 µM] | activity change, negative = cytotoxicity (CAOV3) -15% [at 6.55 µM] | activity change, negative = cytotoxicity (CASKI) 7.74% [at 6.55 µM] | activity change, negative = cytotoxicity (Es-2) -0.286% [at 6.55 µM] | activity change, negative = cytotoxicity (HeLa) -1.51% [at 6.55 µM] | activity change, negative = cytotoxicity (Hek293T) 1.03% [at 6.55 µM] | activity change, negative = cytotoxicity (JEG-3) 3.7% [at 6.55 µM]

C=C(C)C1Cc2c(ccc3c2OCC(c2ccc(O)cc2O)C3)O1 (stereo not drawn)
inactive: outcome (HACAT) | Potency (C33A) | Potency (CAOV3) | outcome (CASKI) | Potency (Es-2) | Potency (HeLa) | Potency (Hek293T) | Potency (JEG-3)

C=CC(C)(O)C1CC2C3(C)CCCC(C)(C)C3C(O)C(O)C2(C)O1 (stereo not drawn)
inactive: outcome (HACAT) | Potency (C33A) | Potency (CAOV3) | outcome (CASKI) | Potency (Es-2) | Potency (HeLa) | Potency (Hek293T) | Potency (JEG-3)

O=C(Cc1ccccc1)OC[C@H]1O[C@H](O[C@H]2O[C@H](CO)[C@@H](O)[C@H](O)[C@H]2O)[C@H](O)[C@@H](O)[C@@H]1O
inactive: outcome (HACAT) inactive [at 17.4 µM] | Potency (C33A) | Potency (CAOV3) | outcome (CASKI) | Potency (Es-2) | Potency (HeLa) | Potency (Hek293T) | Potency (JEG-3)

CCCO[C@@H]1O[C@H](CO)[C@@H](O)[C@H](O)[C@H]1O[C@@H]1OC[C@@H](O)[C@H](O)[C@H]1O
inactive: outcome (HACAT) | Potency (C33A) | Potency (CAOV3) | outcome (CASKI) | Potency (Es-2) | Potency (HeLa) | Potency (Hek293T) | Potency (JEG-3)

CC(=O)OC1CC(C(C)(C)O)OC2CCC3(C)OC4=C(C(=O)C=C5C(C)C(OC(C)=O)C6(C)C(C)OC546)C(O)C3C12C (stereo not drawn)
inactive: outcome (HACAT) inactive [at 17.4 µM] | Potency (C33A) | Potency (CAOV3) | outcome (CASKI) | Potency (Es-2) | Potency (HeLa) | Potency (Hek293T) | Potency (JEG-3)

OC[C@H]1O[C@@H](OC[C@H]2O[C@@H](OCc3ccccc3)[C@H](O)[C@@H](O)[C@@H]2O)[C@H](O)[C@@H](O)[C@@H]1O
inactive: outcome (HACAT) inactive [at 17.4 µM] | Potency (C33A) | Potency (CAOV3) | outcome (CASKI) | Potency (Es-2) | Potency (HeLa) | Potency (Hek293T) | Potency (JEG-3)

CC(C)=CCC[C@](C)(O[C@@H]1O[C@H](CO[C@@H]2O[C@@H](CO)[C@H](O)[C@H]2O[C@@H]2OC[C@@H](O)[C@H](O)[C@H]2O)[C@@H](O)[C@H](O)[C@H]1O)[C@H]1CC[C@]2(C)[C@@H]1[C@H](O)CC1[C@@]3(C)CC[C@H](O[C@@H]4O[C@H](CO)[C@@H](O)[C@H](O)[C@H]4O[C@@H]4O[C@H](CO)[C@@H](O)[C@H](O)[C@H]4O)C(C)(C)C3CC[C@]12C (stereo partly drawn)
inactive: outcome (HACAT) inactive [at 9.27 µM] | activity change, negative = cytotoxicity (C33A) 7.16% [at 6.55 µM] | activity change, negative = cytotoxicity (CAOV3) 9.01% [at 6.55 µM] | activity change, negative = cytotoxicity (CASKI) 10.9% [at 6.55 µM] | activity change, negative = cytotoxicity (Es-2) 4.94% [at 6.55 µM] | activity change, negative = cytotoxicity (HeLa) -1.43% [at 6.55 µM] | activity change, negative = cytotoxicity (Hek293T) 2.28% [at 6.55 µM] | activity change, negative = cytotoxicity (JEG-3) 5.39% [at 6.55 µM]

COc1c(C)c(OCC=C(C)C)cc2c1COC2=O
inactive: outcome (HACAT) | Potency (C33A) | Potency (CAOV3) | outcome (CASKI) | Potency (Es-2) | Potency (HeLa) | Potency (Hek293T) | Potency (JEG-3)

CC(O)C1CCC2C3CCC4CC(OC5OC(C(=O)O)C(O)C(O)C5O)CCC4(C)C3CCC12C (stereo not drawn)
inactive: outcome (HACAT) | Potency (C33A) | Potency (CAOV3) | outcome (CASKI) | Potency (Es-2) | Potency (HeLa) | Potency (Hek293T) | Potency (JEG-3)

COC(=O)C1=COC(O[C@@H]2O[C@H](CO)[C@@H](O)[C@H](O)[C@H]2O)[C@@H]2[C@@](C)(O)[C@@H](OC(=O)/C=C/c3ccccc3)C[C@]12O (stereo partly drawn)
inactive: outcome (HACAT) inactive [at 17.4 µM] | Potency (C33A) | Potency (CAOV3) | outcome (CASKI) | Potency (Es-2) | Potency (HeLa) | Potency (Hek293T) | Potency (JEG-3)

Cc1cccc(-c2nn3c(c2-c2ccnc4ccc(C(N)=O)cc24)CCC3)n1
inactive: outcome (HACAT) | Potency (C33A) | Potency (CAOV3) | outcome (CASKI) | Potency (Es-2) | Potency (HeLa) | Potency (Hek293T) | Potency (JEG-3)

NC(=O)C(O[C@@H]1O[C@H](CO[C@@H]2O[C@H](CO)[C@@H](O)[C@H](O)[C@H]2O)[C@@H](O)[C@H](O)[C@H]1O)c1ccccc1 (stereo partly drawn)
inactive: outcome (HACAT) inactive [at 17.4 µM] | Potency (C33A) | Potency (CAOV3) | outcome (CASKI) | Potency (Es-2) | Potency (HeLa) | Potency (Hek293T) | Potency (JEG-3)

O=C(OCC1=CC(Cl)C(O)C(OC(=O)c2ccccc2)C1O)c1ccccc1 (stereo not drawn)
inactive: outcome (HACAT) inactive [at 17.4 µM] | Potency (C33A) | Potency (CAOV3) | outcome (CASKI) | Potency (Es-2) | Potency (HeLa) | Potency (Hek293T) | Potency (JEG-3)

CC(C)CC(=O)O[C@@H]1O[C@H](CO)[C@@H](O[C@H]2O[C@H](C)[C@@H](N[C@H]3C=C(CO)[C@@H](O[C@H]4O[C@H](CO)[C@@H](O[C@H]5O[C@H](CO)[C@@H](O[C@H]6O[C@H](CO)[C@@H](O)[C@H](O)[C@H]6O)[C@H](O)[C@H]5O)[C@H](O)[C@H]4O)[C@H](O)[C@H]3O)[C@H](O)[C@H]2O)[C@H](O)[C@H]1O
inactive: outcome (HACAT) inactive [at 9.27 µM] | activity change, negative = cytotoxicity (C33A) 5.03% [at 11.6 µM] | activity change, negative = cytotoxicity (CAOV3) 1.97% [at 11.6 µM] | activity change, negative = cytotoxicity (CASKI) 2.85% [at 11.6 µM] | activity change, negative = cytotoxicity (Es-2) -3.07% [at 11.6 µM] | activity change, negative = cytotoxicity (HeLa) -0.344% [at 11.6 µM] | activity change, negative = cytotoxicity (Hek293T) 4.85% [at 11.6 µM] | activity change, negative = cytotoxicity (JEG-3) 0.194% [at 11.6 µM]
